# Assay results as given in the supplement of paper PMC8728848.
# The full list was thinned out, with the strongest signals kept by preference.
# B1: SalT (Orysata sativa) (protein)
# chain: MTLVKIGLWGGNGGSAQDISVPPKKLLGVTIYSSDAIRSIAFNYIGVDGQEYAIGPWGGGEGTSTEIKLGSSEHIKEISGTHGPVYDLADIVTYLKIVTSANNTYEAGVPNGKEFSIPLQDSGHVVGFFGRSGTLIDAIGIYVHPILEQKLISEEDLNSAVDHHHHHH
# Assays:
# Test in all cases: glycan array binding signal (z-score within array); higher = stronger binding
# Details in all cases: glycan notation: IUPAC condensed, linker removed
# [1] = target: Fuc(a1-2)Gal(b1-3)GalNAc
# In short: (§1)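 Arrays were curated from the Consortium for Functional Glycomics database, 3228 in total, and kept only where the protein sequence was available. Binding is expressed as a within-array Z-score. This score was averaged across arrays of the same protein sequence at different concentrations or buffers and across linkers, and negative values can be read as non-binding.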
# [2] = target: Fuc(a1-2)Gal(b1-3)GalNAc(a1-3)[Fuc(a1-2)]Gal(b1-4)Glc
# In short: as §1
# [3] = target: Fuc(a1-2)Gal(b1-3)GalNAc(a1-3)[Fuc(a1-2)]Gal(b1-4)GlcNAc
# In short: as §1
# [4] = target: Fuc(a1-2)Gal(b1-3)[Fuc(a1-4)]GlcNAc(b1-3)[Fuc(a1-3)[Gal(b1-4)]GlcNAc(b1-6)]Gal(b1-4)Glc
# In short: as §1
# [5] = target: Fuc(a1-2)Gal(b1-4)GlcNAc(b1-3)GalNAc
# In short: as §1
# [6] = target: Fuc(a1-2)Gal(b1-4)GlcNAc6S
# In short: as §1
# [7] = target: Fuc(a1-2)Gal(b1-4)[Fuc(a1-3)]GlcNAc(b1-3)Gal(b1-4)[Fuc(a1-3)]GlcNAc
# In short: as §1
# [8] = target: Fuc(a1-2)[Gal(a1-3)]Gal(b1-4)Glc
# In short: as §1
# [9] = target: Fuc(a1-2)[Gal(a1-4)]Gal(b1-4)GlcNAc
# In short: as §1
# [10] = target: Fuc(a1-2)[GalNAc(b1-3)]Gal
# In short: as §1
# [11] = target: Fuc(a1-3)[Gal(b1-4)]GlcNAc(b1-3)GalNAc
# In short: as §1
# [12] = target: Fuc(a1-3)[Gal(b1-4)]GlcNAc(b1-6)[Gal(b1-3)GlcNAc(b1-3)]Gal(b1-4)Glc
# In short: as §1
# [13] = target: Fuc(a1-3)[GalNAc(b1-4)]GlcNAc
# In short: as §1
# [14] = target: Gal(a1-4)Gal(b1-3)GlcNAc(b1-2)Man(a1-3)[Gal(a1-4)Gal(b1-3)GlcNAc(b1-2)Man(a1-6)]Man(b1-4)GlcNAc(b1-4)GlcNAc
# In short: as §1
# [15] = target: Gal(b1-3)Gal(b1-4)GlcNAc(b1-2)Man(a1-3)[Gal(b1-3)Gal(b1-4)GlcNAc(b1-2)Man(a1-6)]Man(b1-4)GlcNAc(b1-4)GlcNAc
# In short: as §1
# [16] = target: Gal(b1-3)GlcNAc(b1-2)Man(a1-3)[Gal(b1-3)GlcNAc(b1-2)Man(a1-6)]Man(b1-4)GlcNAc(b1-4)GlcNAc
# In short: as §1
# [17] = target: Gal(b1-4)GlcNAc(b1-2)Man(a1-3)[Gal(b1-4)GlcNAc(b1-2)][GlcNAc(b1-4)]Man(b1-4)GlcNAc(b1-4)GlcNAc
# In short: as §1
# [18] = target: Gal(b1-4)GlcNAc(b1-2)Man(a1-3)[GlcNAc(b1-2)Man(a1-6)]Man(b1-4)GlcNAc(b1-4)GlcNAc
# In short: as §1
# [19] = target: Gal(b1-4)GlcNAc(b1-2)Man(a1-6)[Man(a1-3)]Man(b1-4)GlcNAc(b1-4)GlcNAc
# In short: as §1
# [20] = target: Gal(b1-4)GlcNAc(b1-2)[Gal(b1-4)GlcNAc(b1-6)]Man(a1-6)[Gal(b1-4)GlcNAc(b1-2)Man(a1-3)]Man(b1-4)GlcNAc(b1-4)[Fuc(a1-6)]GlcNAc
# In short: as §1
# [21] = target: Gal(b1-4)GlcNAc(b1-6)GalNAc
# In short: as §1
# [22] = target: Gal3S(b1-4)[Fuc(a1-3)]Glc6S
# In short: as §1
# [23] = target: GalNAc3S(b1-4)GlcNAc
# In short: as §1
# [24] = target: Glc(b1-4)Glc
# In short: as §1
# [25] = target: GlcNAc(b1-2)Man(a1-3)[GlcNAc(b1-2)Man(a1-6)]Man(b1-4)GlcNAc(b1-4)GlcNAc
# In short: as §1
# [26] = target: GlcNAc(b1-3)[GlcNAc(b1-6)]GalNAc
# In short: as §1
# [27] = target: Kdn(a2-3)Gal(b1-4)Glc
# In short: as §1
# [28] = target: Man(a1-2)Man(a1-3)[Man(a1-2)Man(a1-6)]Man(a1-6)[Man(a1-2)Man(a1-2)Man(a1-3)]Man
# In short: as §1
# [29] = target: Man(a1-2)Man(a1-6)[Man(a1-3)]Man(a1-6)[Man(a1-2)Man(a1-2)Man(a1-3)]Man
# In short: as §1
# [30] = target: Man(a1-3)[Man(a1-6)]Man(a1-6)[Man(a1-2)Man(a1-3)]Man(b1-4)GlcNAc(b1-4)GlcNAc
# In short: as §1
binder,measurement,setting,value
B1,glycan array binding signal (z-score),[1],-0.283
same,glycan array binding signal (z-score),[2],-0.306
same,glycan array binding signal (z-score),[3],-0.31
same,glycan array binding signal (z-score),[4],-0.307
same,glycan array binding signal (z-score),[5],-0.307
same,glycan array binding signal (z-score),[6],-0.308
same,glycan array binding signal (z-score),[7],-0.308
same,glycan array binding signal (z-score),[8],-0.308
same,glycan array binding signal (z-score),[9],-0.309
same,glycan array binding signal (z-score),[10],-0.31
same,glycan array binding signal (z-score),[11],-0.301
same,glycan array binding signal (z-score),[12],-0.31
same,glycan array binding signal (z-score),[13],-0.306
same,glycan array binding signal (z-score),[14],3.59
same,glycan array binding signal (z-score),[15],3.71
same,glycan array binding signal (z-score),[16],3.69
same,glycan array binding signal (z-score),[17],0.03
same,glycan array binding signal (z-score),[18],2.65
same,glycan array binding signal (z-score),[19],4.64
same,glycan array binding signal (z-score),[20],0.799
same,glycan array binding signal (z-score),[21],-0.307
same,glycan array binding signal (z-score),[22],-0.3
same,glycan array binding signal (z-score),[23],-0.306
same,glycan array binding signal (z-score),[24],-0.309
same,glycan array binding signal (z-score),[25],4.06
same,glycan array binding signal (z-score),[26],-0.309
same,glycan array binding signal (z-score),[27],-0.306
same,glycan array binding signal (z-score),[28],-0.304
same,glycan array binding signal (z-score),[29],-0.282
same,glycan array binding signal (z-score),[30],5.46
